This is an account of results in ChEMBL document CHEMBL5308504, “Tm Shift (DSF) assay results for EUbOPEN Chemogenomics Library” (2023).

Structures are written as SMILES.

Conditions in all cases: Compound concentration 20.0 uM, Protein concentration 2.0 uM, Result type QC Liability
Experiment [1] deals with Tyrosine-protein kinase ABL1 (Homo sapiens) (UniProt P00519).
Experiment [2] concerns the target Cyclin-dependent kinase 2 (Homo sapiens) (UniProt P24941).
In experiment [3] the target is Casein kinase I isoform delta (Homo sapiens) (UniProt P48730).
The target in experiment [4] is Glycogen synthase kinase-3 beta (Homo sapiens) (UniProt P49841).
Experiment [5] concerns the target Mitogen-activated protein kinase 1 (Homo sapiens) (UniProt P28482).
In experiment [6] the target is T1, Aurora kinase A (Homo sapiens) (UniProt O14965).
T1 sequence (whole entry): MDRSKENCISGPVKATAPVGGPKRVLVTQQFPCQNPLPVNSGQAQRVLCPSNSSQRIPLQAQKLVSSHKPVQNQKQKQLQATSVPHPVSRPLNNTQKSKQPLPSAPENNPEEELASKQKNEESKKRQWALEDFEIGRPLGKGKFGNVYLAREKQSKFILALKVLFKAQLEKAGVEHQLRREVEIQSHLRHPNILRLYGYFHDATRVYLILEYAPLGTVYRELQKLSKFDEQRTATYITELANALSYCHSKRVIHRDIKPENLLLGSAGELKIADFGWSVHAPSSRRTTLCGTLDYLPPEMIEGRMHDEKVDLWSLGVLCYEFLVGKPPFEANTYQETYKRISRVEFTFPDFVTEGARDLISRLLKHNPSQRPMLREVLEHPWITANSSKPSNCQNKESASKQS

Sequence of Glycogen synthase kinase-3 beta (Homo sapiens) (P49841 whole entry, looked up): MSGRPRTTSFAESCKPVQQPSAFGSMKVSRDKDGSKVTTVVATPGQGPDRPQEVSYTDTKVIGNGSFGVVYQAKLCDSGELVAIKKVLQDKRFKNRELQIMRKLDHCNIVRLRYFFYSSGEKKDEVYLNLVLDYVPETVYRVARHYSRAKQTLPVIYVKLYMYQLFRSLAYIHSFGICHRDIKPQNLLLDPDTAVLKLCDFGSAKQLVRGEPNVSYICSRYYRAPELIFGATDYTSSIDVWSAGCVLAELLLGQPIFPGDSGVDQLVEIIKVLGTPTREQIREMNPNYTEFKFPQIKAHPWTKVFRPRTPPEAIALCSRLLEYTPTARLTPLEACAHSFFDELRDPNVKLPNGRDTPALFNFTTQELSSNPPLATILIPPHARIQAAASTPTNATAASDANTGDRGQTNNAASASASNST
Sequence of Tyrosine-protein kinase ABL1 (Homo sapiens) (P00519 whole entry): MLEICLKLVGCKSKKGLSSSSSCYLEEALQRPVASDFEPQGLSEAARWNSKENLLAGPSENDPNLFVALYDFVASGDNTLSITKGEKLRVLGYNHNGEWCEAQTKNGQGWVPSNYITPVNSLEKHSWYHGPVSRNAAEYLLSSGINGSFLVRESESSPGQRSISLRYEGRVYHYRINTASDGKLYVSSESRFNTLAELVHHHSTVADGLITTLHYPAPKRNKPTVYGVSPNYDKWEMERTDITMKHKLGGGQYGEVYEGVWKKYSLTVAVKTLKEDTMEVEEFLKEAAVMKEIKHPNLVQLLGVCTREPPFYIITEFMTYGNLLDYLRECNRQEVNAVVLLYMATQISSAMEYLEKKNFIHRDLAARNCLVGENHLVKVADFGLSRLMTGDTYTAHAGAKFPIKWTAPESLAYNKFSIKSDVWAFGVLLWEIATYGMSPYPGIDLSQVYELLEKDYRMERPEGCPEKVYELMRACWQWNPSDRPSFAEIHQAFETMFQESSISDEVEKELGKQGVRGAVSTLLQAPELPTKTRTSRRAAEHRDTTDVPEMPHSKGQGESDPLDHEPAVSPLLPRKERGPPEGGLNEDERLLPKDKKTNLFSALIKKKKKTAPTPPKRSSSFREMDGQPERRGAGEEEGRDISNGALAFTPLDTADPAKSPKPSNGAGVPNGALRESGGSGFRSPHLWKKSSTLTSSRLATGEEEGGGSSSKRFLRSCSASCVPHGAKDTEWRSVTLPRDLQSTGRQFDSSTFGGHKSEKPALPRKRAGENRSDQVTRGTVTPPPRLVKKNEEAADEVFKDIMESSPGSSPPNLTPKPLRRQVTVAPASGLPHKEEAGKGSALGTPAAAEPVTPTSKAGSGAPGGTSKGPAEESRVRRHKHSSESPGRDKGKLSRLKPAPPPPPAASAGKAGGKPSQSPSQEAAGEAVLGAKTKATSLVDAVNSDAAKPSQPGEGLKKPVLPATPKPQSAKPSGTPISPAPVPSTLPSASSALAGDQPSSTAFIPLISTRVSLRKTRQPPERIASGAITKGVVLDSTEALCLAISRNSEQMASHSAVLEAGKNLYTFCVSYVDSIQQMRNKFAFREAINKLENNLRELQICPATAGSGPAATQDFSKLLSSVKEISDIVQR
Sequence of Casein kinase I isoform delta (Homo sapiens) (P48730 whole entry, looked up, canonical isoform): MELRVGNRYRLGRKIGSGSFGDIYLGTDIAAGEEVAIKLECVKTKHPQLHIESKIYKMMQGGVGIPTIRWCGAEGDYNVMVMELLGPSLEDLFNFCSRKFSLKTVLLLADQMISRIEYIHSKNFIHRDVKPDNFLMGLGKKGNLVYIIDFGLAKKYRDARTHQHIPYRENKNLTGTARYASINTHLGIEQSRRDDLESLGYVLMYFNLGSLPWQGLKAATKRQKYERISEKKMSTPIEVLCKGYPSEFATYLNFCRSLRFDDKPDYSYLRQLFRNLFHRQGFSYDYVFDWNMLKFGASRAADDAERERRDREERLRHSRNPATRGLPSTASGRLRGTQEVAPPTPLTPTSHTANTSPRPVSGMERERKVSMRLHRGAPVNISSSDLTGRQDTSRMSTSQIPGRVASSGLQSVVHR
Sequence of Mitogen-activated protein kinase 1 (Homo sapiens) (P28482 whole entry): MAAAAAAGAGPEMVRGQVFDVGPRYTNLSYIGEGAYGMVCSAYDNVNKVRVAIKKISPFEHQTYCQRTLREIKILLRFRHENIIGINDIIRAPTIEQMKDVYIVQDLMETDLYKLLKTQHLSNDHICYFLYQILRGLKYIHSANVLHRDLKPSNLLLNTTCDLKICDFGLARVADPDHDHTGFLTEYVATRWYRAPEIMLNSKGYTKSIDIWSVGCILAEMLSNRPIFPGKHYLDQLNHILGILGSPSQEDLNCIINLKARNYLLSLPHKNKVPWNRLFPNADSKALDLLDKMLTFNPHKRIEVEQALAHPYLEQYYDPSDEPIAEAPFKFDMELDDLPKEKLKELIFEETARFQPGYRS

Take `O=C(NCCS(=O)(=O)c1ccc(C(F)(F)F)cn1)c1ccc(Cl)cc1`: the ΔTm (commonly the shift of the melting midpoint relative to a reference) is 0 °C in experiment [1]; 0.73 °C in experiment [2]; 0.23 °C in experiment [3]; -1.08 °C in experiment [4]; 0.3 °C in experiment [5]; -0.52 °C in experiment [6].
For `CCN(C)C(=O)c1ccc2c(c1)NC(=O)/C2=C(\NC1CCN(C)CC1)c1ccccc1`, the ΔTm was -0.14 °C in experiment [1]; 0.01 °C in experiment [2]; 0.23 °C in experiment [3]; 2.01 °C in experiment [4]; 0.03 °C in experiment [5]; -0.37 °C in experiment [6].
With `COC(=O)c1ccc2c(c1)NC(=O)/C2=C(\Nc1ccc(-c2nccn2C)cc1)c1ccccc1`, the ΔTm in experiment [1] was 3.43 °C; in experiment [2] it was 0.27 °C; in experiment [3], -0.5 °C; in experiment [4], 1.96 °C; in experiment [5], -6.31 °C; in experiment [6], -1.46 °C.
For `CO[C@H]1C[C@@H]2CC[C@@H](C)[C@@](O)(O2)C(=O)C(=O)N2CCCC[C@H]2C(=O)O[C@H]([C@H](C)C[C@@H]2CC[C@@H](O)[C@H](OC)C2)CC(=O)[C@H](C)/C=C(\C)[C@@H](O)[C@@H](OC)C(=O)[C@H](C)C[C@H](C)/C=C/C=C/C=C/1C`, the ΔTm in experiment [1] is 0.32 °C; in experiment [2] it was -0.19 °C; in experiment [3], -0.1 °C; in experiment [4] it was -0.7 °C; in experiment [5] it was -0.72 °C; in experiment [6], -0.26 °C.
Turning to `NC(=O)OC[C@H](NC(=O)Cn1nc(-c2ccc(Cl)cc2)n(C[C@H](O)C(F)(F)F)c1=O)c1cccc(C(F)(F)F)c1`, the shift in melting temperature (ΔTm) was 1.4 °C in experiment [1]; 1.62 °C in experiment [2]; 0.82 °C in experiment [3]; 2.1 °C in experiment [4]; 1.35 °C in experiment [5]; 0.82 °C in experiment [6].
As to `CC1(C)Cc2nc(C3CCCC3)c([C@@H](F)c3ccc(C(F)(F)F)cc3)c(C3CCCCC3)c2[C@@H](O)C1`, the ΔTm in experiment [1] is 0 °C; in experiment [2], 1.04 °C; in experiment [3], 0.11 °C; in experiment [4], 0 °C; in experiment [5], 0.06 °C; in experiment [6], -0.24 °C.
As to `Cc1nccc(COC(=O)N2C[C@@H]3[C@@H](CNC(=O)c4ccc5[nH]nnc5c4)[C@@H]3C2)n1`, the ΔTm is -0.16 °C in experiment [1]; 0.19 °C in experiment [2]; 0.34 °C in experiment [3]; 0.22 °C in experiment [4]; 0.26 °C in experiment [5]; -0.07 °C in experiment [6].
For the molecule `CC(C)c1cnn2c(NCc3ccccc3)cc(NCCCCCCN)nc12`, the ΔTm in experiment [1] was -0.02 °C; in experiment [2], 1.03 °C; in experiment [3], 2.94 °C; in experiment [4] it was -0.56 °C; in experiment [5] it was 0.38 °C; in experiment [6], -1.2 °C.
`Cc1nc2cccnc2n2c(-c3cc([C@@]4(O)CCCOC4)ccc3Cl)nnc12`: the ΔTm in experiment [1] was -0.53 °C; in experiment [2], 0.88 °C; in experiment [3], 0.26 °C; in experiment [4], -0.63 °C; in experiment [5], 0 °C; in experiment [6], -0.06 °C.
In the case of `CCN(CC)C(=O)C1CN2CCc3cc(OC)c(OC)cc3C2CC1OC(C)=O` (stereo not drawn), the ΔTm in experiment [1] is -0.43 °C; in experiment [2], 0.69 °C; in experiment [3], -0.03 °C; in experiment [4], -1.02 °C; in experiment [5], 0.11 °C; in experiment [6], -0.04 °C.
Regarding `Cc1cc(-c2cnc(N)c3c(-c4ccc5scnc5c4)csc23)n(C)n1`, the ΔTm in experiment [1] was 7.77 °C; in experiment [2] it was -0.21 °C; in experiment [3], 0.67 °C; in experiment [4], -0.81 °C; in experiment [5] it was -0.07 °C; in experiment [6], -0.03 °C.
`CC(=O)Nc1cccc(-n2c(=O)n(C3CC3)c(=O)c3c(Nc4ccc(I)cc4F)n(C)c(=O)c(C)c32)c1`: the ΔTm was -0.1 °C in experiment [1]; 0.48 °C in experiment [2]; 0.23 °C in experiment [3]; -0.51 °C in experiment [4]; 0.29 °C in experiment [5]; -0.21 °C in experiment [6].
Consider `Cc1cn([C@@H](C)CC#N)c(=O)c2cc(Cn3nc(C(F)F)cc3Cl)nn12`, for which the ΔTm was 0.12 °C in experiment [1]; -0.57 °C in experiment [2]; -0.18 °C in experiment [3]; -0.66 °C in experiment [4]; 0.18 °C in experiment [5]; -0.51 °C in experiment [6].
In the case of `CC(=O)N1CCN([C@H]2CCC[C@@H](NC(=O)c3cc4c(F)ccc(C)c4[nH]3)C2)CC1`, the thermal shift (ΔTm) was 0.29 °C in experiment [1]; 0.89 °C in experiment [2]; 0.05 °C in experiment [3]; -0.56 °C in experiment [4]; 0.42 °C in experiment [5]; -0.61 °C in experiment [6].
Regarding `Cc1nn(-c2nc3ccc(Cl)c(Cl)c3[nH]2)c(O)c1C1OC(=O)c2ccccc21` (stereo not drawn), the thermal shift (ΔTm) is -0.04 °C in experiment [1]; 2.69 °C in experiment [2]; -0.14 °C in experiment [3]; 0.53 °C in experiment [4]; 0.2 °C in experiment [5]; 0.71 °C in experiment [6].
Regarding `O=C(O)CCCCCC[C@@H]1C(=O)NC(=O)N1CCC(O)C1CCCCC1` (stereo partly drawn), the ΔTm was 0.19 °C in experiment [1]; 0.46 °C in experiment [2]; -0.02 °C in experiment [3]; 0.34 °C in experiment [4]; -0.39 °C in experiment [5]; -0.24 °C in experiment [6].
Take `CNC(=O)c1ccc2c(c1)NC(=O)/C2=C(\Nc1ccc(CN2CCCCC2)cc1)c1ccccc1`: the ΔTm in experiment [1] worked out at 7.98 °C; in experiment [2] it was 0.46 °C; in experiment [3], 0.03 °C; in experiment [4], 1.71 °C; in experiment [5], 0.02 °C; in experiment [6], 3.8 °C.
Regarding `Fc1ccc(-c2c3cccc(C(F)(F)F)c3nn2Cc2ccc(F)cc2Cl)cc1`, the shift in melting temperature (ΔTm) in experiment [1] was 0.02 °C; in experiment [2] it was 0.18 °C; in experiment [3], 0.79 °C; in experiment [4], -1.83 °C; in experiment [5], 0.06 °C; in experiment [6] it was -1.66 °C.
Take `CN[C@@H](C)C(=O)N[C@H](C(=O)N1CCC[C@H]1C(=O)N[C@H]1c2ccccc2C[C@H]1OCC#CC#CCO[C@@H]1Cc2ccccc2[C@@H]1NC(=O)[C@@H]1CCCN1C(=O)[C@@H](NC(=O)[C@H](C)NC)C1CCCCC1)C1CCCCC1`: the thermal shift (ΔTm) in experiment [1] was 0.18 °C; in experiment [2] it was -0.48 °C; in experiment [3], 0.49 °C; in experiment [4], -1.17 °C; in experiment [5] it was 0.11 °C; in experiment [6] it was -1.88 °C.
Take `COc1ccccc1[C@@H]1CNCCC12CCN(C(=O)[C@](OC)(c1ccccc1)C(F)(F)F)CC2`: the ΔTm in experiment [1] is 0.26 °C; in experiment [2] it was 0.48 °C; in experiment [3] it was 0.35 °C; in experiment [4], -1.18 °C; in experiment [5] it was -0.22 °C; in experiment [6] it was -0.11 °C.
As to `CC#CC(=O)N1CCN(c2nc(-c3ccc(Oc4ccccc4)cc3)c(C(N)=O)s2)CC1`, the shift in melting temperature (ΔTm) in experiment [1] was -0.27 °C; in experiment [2] it was -1.44 °C; in experiment [3] it was -8 °C; in experiment [4], -2.57 °C; in experiment [5], -9.83 °C; in experiment [6], -1.3 °C.
For `CC1(C)Oc2ncnc(N)c2N=C1c1ccc([C@H]2CC[C@H](CC(=O)O)CC2)cc1`, the thermal shift (ΔTm) in experiment [1] is 0.89 °C; in experiment [2], 0.57 °C; in experiment [3] it was -0.19 °C; in experiment [4], 0.61 °C; in experiment [5] it was 0.18 °C; in experiment [6] it was 0.25 °C.
Take `O=c1[nH]c(CS[C@H]2CC[C@H](O)CC2)nc2cc(OCC3CC3)cc(F)c12`: the ΔTm was 0.13 °C in experiment [1]; 0.95 °C in experiment [2]; 0.35 °C in experiment [3]; 0.78 °C in experiment [4]; 0.46 °C in experiment [5]; -0.03 °C in experiment [6].
